The results in this text go back to PubChem BioAssay (NCI).

Compounds without any hit were thinned out: in the full panel of roughly 83,000, 20% have a hit.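 Treatment: one concentration, 48 hours, 96-well format. Scoring: percent growth, with anything below 10 considered active.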 Unmarked numbers belong to inactive results. Active and inactive are the calls of the source.

Some test systems named below: NCI-H23 lung; NCI-H226 lung; NCI-H322M lung; HOP-62 NSCLC; NCI-H460 lung; 786-0 renal; DU-145 prostate; MDA-MB-231 breast; SF-268 CNS; SF-539 CNS; M14 melanoma; SNB-19 CNS; U251 CNS; SN12C renal; UO-31 renal; SK-OV-3 ovarian; MDA-MB-435 melanoma; SW-620 colon; HCT-116 colon; KM12 colon.
What all share (assay): NCI-60 one-dose screen, 48 h (100 = growth as untreated, 0 = no growth, -100 = all killed)
Holding throughout (conditions): 10 µM unless noted

In the case of `S=P(N1CCCCCC1)(N1CC1)N1CC1`, the growth was 102% in the assay on NCI-H23 lung; 106% in the assay with NCI-H226 lung; 121% with NCI-H322M lung; 94.8% in the assay on HOP-62 NSCLC; 107% with NCI-H460 lung; 103% in the assay on 786-0 renal. The growth with DU-145 prostate was 112%; in the assay with MDA-MB-231 breast it was 96.4%; in the assay with SF-268 CNS, 96.8%; in the assay with SF-539 CNS, 102%; in the assay on M14 melanoma, 103%; in the assay on SNB-19 CNS, 101%. Also, the growth was 106% in the assay with U251 CNS; 96.2% in the assay with SN12C renal; 104% with UO-31 renal; 93.9% with SK-OV-3 ovarian; 109% in the assay on MDA-MB-435 melanoma; 108% in the assay on SW-620 colon. The values for the growth with HCT-116 colon and with KM12 colon were 99.8% and 105%, respectively.
For `C1CNC2CCCC2C1` (stereo not drawn), the growth in the assay on NCI-H23 lung was 108%; with NCI-H226 lung, 98.1%; in the assay with NCI-H322M lung it was 104%; in the assay with HOP-62 NSCLC, 102%; in the assay with NCI-H460 lung, 108%; in the assay with 786-0 renal it was 105%. The growth in the assay with DU-145 prostate is 107%; in the assay on MDA-MB-231 breast, 118%; in the assay on SF-268 CNS it was 104%; in the assay with SF-539 CNS, 102%; in the assay on M14 melanoma it was 107%; in the assay with SNB-19 CNS, 111%. Also, the growth was 105% in the assay on U251 CNS; 111% with SN12C renal; 82.5% with UO-31 renal; 108% with SK-OV-3 ovarian; 105% in the assay with MDA-MB-435 melanoma; 103% in the assay with SW-620 colon. In addition, the growth with HCT-116 colon is 108%; with KM12 colon it was 97%.
With `C[CH2][Sn]([CH2]C)([CH2]C)[NH]S(=O)(=O)c1ccc(C)cc1`, the growth in the assay with NCI-H23 lung is 96.4%; in the assay on NCI-H226 lung it was 116%; in the assay with NCI-H322M lung, 111%; in the assay on HOP-62 NSCLC, 121%; with NCI-H460 lung, 107%; with 786-0 renal, 109%. The growth in the assay on DU-145 prostate was 113%; in the assay on MDA-MB-231 breast, 107%; in the assay on SF-268 CNS, 108%; in the assay with M14 melanoma it was 108%; in the assay on SNB-19 CNS, 114%; in the assay on U251 CNS, 99.5%. The growth with SN12C renal was 106%; in the assay with UO-31 renal it was 86.9%; with SK-OV-3 ovarian, 110%; in the assay on MDA-MB-435 melanoma it was 102%; in the assay with SW-620 colon it was 101%; in the assay with HCT-116 colon it was 106%. Besides, the growth in the assay with KM12 colon was 105%.
Take `CC(N)Cc1ccc(O)cc1` (stereo not drawn): the growth in the assay on NCI-H23 lung was 108%; in the assay on NCI-H226 lung, 99.2%; with NCI-H322M lung it was 95.5%; in the assay with HOP-62 NSCLC, 111%; with NCI-H460 lung, 109%; in the assay on 786-0 renal it was 98.6%. Further, the growth was 112% in the assay with DU-145 prostate; 106% in the assay on MDA-MB-231 breast; 99.4% with SF-268 CNS; 117% with SF-539 CNS; 99.9% in the assay with M14 melanoma; 114% with SNB-19 CNS. The growth was 106% in the assay on U251 CNS; 105% in the assay with SN12C renal; 79.3% with UO-31 renal; 105% in the assay with SK-OV-3 ovarian; 106% in the assay with MDA-MB-435 melanoma; 103% with SW-620 colon. In addition, the results for the growth in the assay with HCT-116 colon and with KM12 colon were 100% and 107%, respectively.
With `O=C1NC(=S)NC(=O)C1=Cc1ccccc1`, the growth is 86.2% in the assay on NCI-H23 lung; 98.3% with NCI-H226 lung; 119% in the assay on NCI-H322M lung; 101% in the assay with HOP-62 NSCLC; 104% in the assay on NCI-H460 lung; 123% with 786-0 renal. Moreover, the growth in the assay with DU-145 prostate is 122%; with MDA-MB-231 breast, 104%; in the assay on SF-268 CNS, 110%; with SF-539 CNS, 103%; in the assay on M14 melanoma, 108%; in the assay with SNB-19 CNS, 107%. Moreover, the growth is 103% in the assay on U251 CNS; 106% in the assay with SN12C renal; 87.7% in the assay on UO-31 renal; 124% with MDA-MB-435 melanoma; 96% in the assay with SW-620 colon; 107% in the assay with HCT-116 colon. Besides, the growth with KM12 colon was 109%.
`O=[N+]([O-])c1ccccc1N1CCNCC1`: the growth was 96.4% in the assay on NCI-H23 lung; 107% in the assay with NCI-H226 lung; 96% with NCI-H322M lung; 89.4% with HOP-62 NSCLC; 109% in the assay with NCI-H460 lung; 94.1% in the assay with 786-0 renal. Also, the growth with DU-145 prostate is 108%; in the assay on MDA-MB-231 breast, 114%; with SF-268 CNS, 95.2%; with SF-539 CNS it was 99.8%; in the assay on M14 melanoma, 97.8%; in the assay with SNB-19 CNS, 102%. Further, the growth was 97.4% with U251 CNS; 97.1% with SN12C renal; 84.6% in the assay on UO-31 renal; 96% with SK-OV-3 ovarian; 103% in the assay on MDA-MB-435 melanoma; 104% in the assay with SW-620 colon. For the same molecule, the growth in the assay with HCT-116 colon and with KM12 colon was 101% in each case.
For the molecule `COc1cc(C2=NN(c3ccccc3)C(c3sc(N(CCCl)CCCl)nc3Cl)C2)cc(OC)c1OC` (stereo not drawn), the growth in the assay on NCI-H23 lung was 92.5%; with NCI-H226 lung, 81.8%; with NCI-H322M lung it was 91.4%; in the assay with HOP-62 NSCLC it was 79.7%; with NCI-H460 lung, 91.6%; in the assay with 786-0 renal, 91.8%. Besides, the growth is 102% in the assay on DU-145 prostate; 85.6% in the assay on MDA-MB-231 breast; 80.7% with SF-268 CNS; 110% with SF-539 CNS; 91.5% in the assay on M14 melanoma; 86.4% in the assay with SNB-19 CNS. Besides, the growth was 85.6% in the assay on U251 CNS; 79.9% in the assay with SN12C renal; 75.5% in the assay with UO-31 renal; 77.7% in the assay on SK-OV-3 ovarian; 101% with MDA-MB-435 melanoma; 97.2% in the assay with SW-620 colon. Also, the figures for the growth with HCT-116 colon and in the assay with KM12 colon were 80.3% and 82.8%, respectively.
Regarding `CCC[CH2][Sn]([CH2]CCC)([CH2]CCC)[O]C(=O)CC`, the growth in the assay on NCI-H23 lung was -87.1% (active); with NCI-H226 lung it was -58.9% (active); in the assay with NCI-H322M lung it was -95.2% (active); with HOP-62 NSCLC, -88.9% (active); with NCI-H460 lung it was -84.1% (active); in the assay on 786-0 renal it was -94.5% (active). Also, the growth in the assay with DU-145 prostate was -97.7% (active); with MDA-MB-231 breast, -79.4% (active); in the assay with SF-268 CNS, -97.3% (active); with SF-539 CNS, -85.1% (active); in the assay with M14 melanoma, -91.4% (active); with SNB-19 CNS, -75.6% (active). The growth in the assay on U251 CNS is -84.6% (active); in the assay with SN12C renal, -80.6% (active); in the assay on UO-31 renal, -90.4% (active); with SK-OV-3 ovarian it was -99.5% (active); in the assay with MDA-MB-435 melanoma, -89.3% (active); with SW-620 colon it was -84.8% (active). In addition, the growth in the assay on HCT-116 colon was -88.6% (active); with KM12 colon, -93.2% (active).
